# Measured values reported in PubChem BioAssay.
# This is one part of the list. The source made the active and inactive calls.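 How the source made its calls, unless noted: active means mean inhibition of the reporter signal across four replicates at the single tested dose of 50% or more; inactive means the rest.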
# Experiments:
# [1] = HIF-2a driven luciferase blockers, single dose – luminescence, 786-0 RCC cells, confirmation (AID 651580;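 active means mean inhibition across four replicates of at least 40 percent at the single tested concentration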); conditions: HIF-2a luciferase reporter luminescence, overnight, at 18.8 µM, stronger effect = higher value
# [2] = HIF-1a luciferase reporter signal reduction – MiaPaCa-2 cells, single concentration, counter-screen for HIF-2a inhibitor project, confirmation (AID 651589); conditions: MiaPaCa-2 HIF-1a luciferase reporter, desferoxamine, overnight; at 18.8 µM; stronger effect = higher value
# [3] = NFkB reporter suppression in cystic fibrosis bronchial cells – cell-based, uHTS hits, panel, cytotoxicity readout, dose response (AID 624344); conditions: CF bronchial epithelial cells, PAF-induced NFkB reporter inhibition, with PAF, run 1; at 79 µM (top of the series) unless noted
# [4] = as above; conditions: CF bronchial epithelial cells, PAF-induced NFkB reporter inhibition, with PAF, run 2; at 79 µM (top of the series) unless noted
# [5] = biological target: Tumor necrosis factor receptor superfamily member 10B (Homo sapiens) (UniProt O14763); assay: viability loss of caspase-8 NB7 cells with TRAIL – with/without TRAIL, luminescence panel, confirmation (AID 651596; in the data active means activity above about 50%); conditions: NB7 neuroblastoma + caspase-8, TRAIL sensitization, NB7 Caspase-8, with TRAIL, mean of runs, at 10 µM, stronger effect = higher value
# [6] = as above; conditions: NB7 neuroblastoma + caspase-8, without TRAIL, NB7 Caspase-8, without TRAIL, mean of runs, at 10 µM
# [7] = biological target: Tumor necrosis factor receptor superfamily member 10B (Homo sapiens) (UniProt O14763); assay: compound enhancement of TRAIL-induced cell killing – NB7 cells plus caspase-8, luminescence, panel, dose response (AID 652002); conditions: NB7 neuroblastoma +caspase-8, TRAIL sensitization, luminescence viability, NB7+Caspase-8, with TRAIL, run 1; at 12.5 µM (top of the series)
# [8] = biological target: Tumor necrosis factor receptor superfamily member 10B (Homo sapiens) (UniProt O14763); assay: as above; conditions: NB7 neuroblastoma +caspase-8, TRAIL sensitization, luminescence viability, NB7+Caspase-8, with TRAIL, run 2; at 12.5 µM (top of the series)
# [9] = as above; conditions: NB7 neuroblastoma +caspase-8, no TRAIL, compound-alone cytotoxicity counter-screen, luminescence viability, NB7+Caspase-8, run 1; at 12.5 µM (top of the series) unless noted
# [10] = as above; conditions: NB7 neuroblastoma +caspase-8, no TRAIL, compound-alone cytotoxicity counter-screen, luminescence viability, NB7+Caspase-8, run 2; at 12.5 µM (top of the series) unless noted
# Tumor necrosis factor receptor superfamily member 10B (Homo sapiens), sequence (O14763 whole entry, looked up): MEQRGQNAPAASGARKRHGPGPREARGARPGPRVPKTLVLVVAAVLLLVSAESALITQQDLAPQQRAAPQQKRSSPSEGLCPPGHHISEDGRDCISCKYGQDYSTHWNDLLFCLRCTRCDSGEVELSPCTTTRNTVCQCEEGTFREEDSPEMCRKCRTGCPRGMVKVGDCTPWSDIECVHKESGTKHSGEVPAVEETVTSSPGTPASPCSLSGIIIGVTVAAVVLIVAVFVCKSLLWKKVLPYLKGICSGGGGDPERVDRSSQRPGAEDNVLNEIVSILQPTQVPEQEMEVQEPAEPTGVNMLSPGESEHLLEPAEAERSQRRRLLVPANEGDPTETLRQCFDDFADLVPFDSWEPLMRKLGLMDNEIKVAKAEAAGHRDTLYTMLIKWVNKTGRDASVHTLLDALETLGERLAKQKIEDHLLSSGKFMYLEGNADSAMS
smiles,measurement,setting,value
O=S(=O)([N-]c1nc2ccccc2nc1-[n+]1ccc(Cc2ccccc2)cc1)c1ccc(Br)s1,inhibition,[1],-48.2% (inactive)
same,inhibition,[2],79.1% (active)
Cc1ccc(C(=O)Nc2cccc(C(F)(F)F)c2)cc1NC(=O)c1nccnc1N,inhibition,[3],75.2%
same,inhibition,[4],76%
same,activity,[5],50.6%
same,activity,[6],39%
CC(C)C[C@@H](N)c1nnc(SCC(=O)c2ccc(Cl)cc2)o1,inhibition,[1],80% (active)
same,inhibition,[2],-10.2% (inactive)
COc1ccc(N(Cc2cc(=O)[nH]c3ccccc23)C(=O)CCl)cc1,inhibition,[3],92.3%
same,inhibition,[4],88.4%
same,activity,[5],99.3%
same,activity,[6],99.5%
CC(C)(C)c1cc(C(=O)N/N=C/c2ccc([N+](=O)[O-])s2)n[nH]1,inhibition,[1],74.6% (active)
same,inhibition,[2],98.4% (active)
Cc1nn(-c2ccccc2)c(Cl)c1C(=O)N1CCN(c2ncnc3c2cnn3-c2ccccc2)CC1,inhibition,[3],114%
same,inhibition,[4],98.4%
same,activity,[5],82%
same,activity,[6],59.6%
CCOC(=O)c1sc(NC(=O)c2cccc(S(=O)(=O)N3CCc4ccccc43)c2)c(C#N)c1C,inhibition,[3],79.6%
same,inhibition,[4],80.5%
same,activity,[5],53.4%
same,activity,[6],41.3%
same,"activity, % sensitization",[7],29.7%
same,"activity, % sensitization",[8],-18%
same,"activity, % sensitization",[9],1.22%
same,"activity, % sensitization",[10],-10%
COc1cc2c(cc1O)C(SC)=NC(C)(C)C2,inhibition,[1],2.51% (inactive)
same,inhibition,[2],66.5% (active)
O=[N+]([O-])/C=C/c1ccc2c(ccn2Cc2ccccc2)c1,inhibition,[1],45.4% (active)
same,inhibition,[2],104% (active)
O=C(COC(=O)c1ccccc1C(=O)c1ccc(Cl)c([N+](=O)[O-])c1)NC1CCCCCC1,inhibition,[3],110%
same,inhibition,[4],99.7%
same,activity,[5],98.1%
same,activity,[6],97.2%
Cc1ccc(NC(=S)NC(NC(=O)Cc2cccc3ccccc23)C(Cl)(Cl)Cl)cc1 (stereo unspecified),inhibition,[1],-32.9% (inactive)
same,inhibition,[2],98.7% (active)
COc1ccc2[nH]cc(C(=O)CCl)c2c1,inhibition,[3],96.8%
same,inhibition,[4],99.6%
same,activity,[5],99.1%
same,activity,[6],99.2%
N#C/C(=C/c1cccc([N+](=O)[O-])c1)c1nnc2n1CCCCC2,inhibition,[1],23.5% (inactive)
same,inhibition,[2],11.7% (inactive)
Cc1coc2c(O)cc3c(c12)OC1(N2CCCCC2)C(=O)NCCCC31 (stereo unspecified),inhibition,[1],1.41% (inactive)
same,inhibition,[2],107% (active)
CC[C@@H]1Cc2cc(O)ccc2C2=C1c1ccc(O)cc1C[C@H]2CC,inhibition,[1],54.5% (active)
same,inhibition,[2],104% (active)
CC(C)C[C@@H](CN1CCCC1CN1C(=S)NC[C@@H]1Cc1ccc(O)cc1)N1C[C@H](Cc2ccc(O)cc2)N(CC2CCCCCC2)C1=S (stereo partly specified),inhibition,[3],116%
same,inhibition,[4],101%
same,activity,[5],18.3%
same,activity,[6],52%
Cc1ccc(-c2noc(CNC(=O)c3ccoc3C)n2)cc1,inhibition,[1],0.91% (inactive)
same,inhibition,[2],-16.7% (inactive)
CCN1CCC(O)(/C=C/c2ccc(C)cc2)C(C(=O)/C=C/c2ccc(C)cc2)C1 (stereo unspecified),inhibition,[1],5.88% (inactive)
same,inhibition,[2],105% (active)
Cc1cc(Cl)c(S(=O)(=O)Nc2ccc3c(c2)OCCO3)cc1OCC(N)=O,inhibition,[1],46.5% (active)
same,inhibition,[2],52.6% (active)
COc1cccc2c(C)c(C(=O)O)[nH]c12,inhibition,[1],35.5% (inactive)
same,inhibition,[2],37.3% (inactive)
CCOc1ccccc1NC(=O)c1nc(S(=O)(=O)Cc2ccccc2)ncc1Cl,inhibition,[3],78%
same,inhibition,[4],83.5%
same,activity,[5],79.4%
same,activity,[6],99.5%
COC(=O)c1c(NC(=O)CCCC(=O)O)sc2c1CCCCC2,inhibition,[1],41.2% (active)
same,inhibition,[2],27.3% (inactive)
CCN(CC)CCCC(C)n1c2nc(=O)[nH]c(=O)c-2nc2cc(Cl)ccc21 (stereo unspecified),inhibition,[1],97.9% (active)
same,inhibition,[2],50% (inactive)
CCC(C)(C)c1ccc(Oc2ccc(NC(=O)COC(=O)C3=COCCO3)cc2)cc1,inhibition,[1],97.8% (active)
same,inhibition,[2],92.9% (active)
NC(N)=Nc1nc(-c2ccccc2)c2cc(Cl)ccc2n1,inhibition,[1],17.8% (inactive)
same,inhibition,[2],107% (active)
OCCN1CCN(C(=S)c2ccc(-c3ccccc3)cc2)CC1,inhibition,[1],93% (active)
same,inhibition,[2],69.1% (active)
Cc1c(CCC(=O)O)c(=O)oc2cc3occ(-c4ccccc4)c3cc12,inhibition,[1],68.1% (active)
same,inhibition,[2],50.7% (active)
CCS(=O)(=O)c1ncc(Cl)c(C(=O)Nc2ccccc2OC)n1,inhibition,[3],95.8%
same,inhibition,[4],86%
same,activity,[5],98.4%
same,activity,[6],99%
COc1ccc(-c2cc(-c3nc4ccccn4c3NCc3ccccc3)ccc2OC)cc1,inhibition,[3],105%
same,inhibition,[4],96.6%
same,activity,[5],93.2%
same,activity,[6],88.6%
CCN1CCN(CCNC(=O)c2ccc3c(c2)NC(=O)/C(=C\c2cccc(Cl)c2)S3)CC1,inhibition,[1],-18.3% (inactive)
same,inhibition,[2],108% (active)
Cc1nnnn1/C(=C\c1ccccc1)C(=O)OCC(=O)N1CC2(C)CC1CC(C)(C)C2 (stereo unspecified),inhibition,[1],62% (active)
same,inhibition,[2],67.3% (active)
O=Nc1ccc(NO)c2ccccc12,inhibition,[3],77.1% [at 39.5 µM]
same,inhibition,[4],48.9%
same,activity,[5],79.8%
same,activity,[6],47.2%
same,"activity, % sensitization",[7],19%
same,"activity, % sensitization",[8],40.7%
same,"activity, % sensitization",[9],39.7%
same,"activity, % sensitization",[10],31.2%
CCOc1ccc(CNC(=O)C2CCCN(c3nnc(C)c4c(C)n(-c5ccccc5)nc34)C2)cc1 (stereo unspecified),inhibition,[1],6.1% (inactive)
same,inhibition,[2],-3.66% (inactive)
